# Screens deposited in PubChem BioAssay by Center for Chemical Genomics, University of Michigan.
# Rows were chosen to be rich in hits. Some 0.9% of all compounds tested hit in one or more screens of this group.
# TAR Tat displ: HIV-1 TAR-Tat binding disruption. HIV-1 TAR RNA, Tat peptide displacement FRET; stronger effect = higher value. z-score (concentration not given with the values). 0.6% of 100,000 active; active = z-score of 3 or more in at least 2 runs
# CDC25B-CDK2 inh: human CDC25B-CDK2/CyclinA binding inhibition; z-score (concentration not given with the values); P30305+P24941; 0.72% of 94,000 active; AID 1259370; HTRF CDC25B-CDK2/CyclinA binding, anti-His/anti-Flag; stronger effect = higher value; in the data active = z-score above about 3.2
# Numbers without * were called inactive; . = not tested or not shown.
SMILES,TAR Tat displ,CDC25B-CDK2 inh
CCOC(=O)c1ccc(N2CSC3=C(C#N)C(c4cccs4)CC(=O)N3C2)cc1 (stereo not drawn),-3.1,7.1*
O=C(Nc1nnc(SCc2ccccc2)s1)c1cc(-c2cccs2)on1,2,-1.1
CC(CCc1ccccc1)NC(=O)c1cc2c(=O)n3ccccc3nc2n1C (stereo not drawn),2.4,.
Oc1ccc(-c2nc(-c3cccs3)c(-c3cccs3)[nH]2)cc1,-0.61,19*
Cc1cccc(N(C)c2c(-c3cc(C)c(C)cc3C)c(=O)c2=O)c1,-0.45,.
CCCN1CCN(c2cc3c(cc2F)c(=O)c(S(=O)(=O)c2cc(C)cc(C)c2)cn3C)CC1,-1.3,.
Fc1ccc(-c2cn3c(n2)Cc2ccccc2C3)cc1,.,18*
COc1ccc2ccccc2c1C1CC(=O)N2CN(c3ccc(F)cc3)CSC2=C1C#N (stereo not drawn),0.3,2.6
O=C1CCC(C(=O)N(CC2CCCO2)C2(C(=O)NC3CCCCC3)CCCCC2)N1 (stereo not drawn),.,0.37
NC(=O)C1(N2CCCCC2)CCN(S(=O)(=O)c2cccs2)CC1,-0.16,-1.1
Clc1ccc(-c2noc(-c3cccnc3NCCc3ccccc3)n2)cc1,0.07,-0.94
CCOC(=O)c1c(NC(C)=O)c2c3c(sc2n1Cc1cn2ccccc2n1)CCCC3,1.7,.
CSc1ccc(C2CC(=O)N3CN(C)CSC3=C2C#N)cc1 (stereo not drawn),0.89,0.34
CCN(CC)CCNc1cc(N2CCCC2)c2noc3c2c1C(=O)c1ccccc1-3,-1,-0.38
COc1ccc(OC)c(S(=O)(=O)NCc2cccn2Cc2ccc(Cl)cc2)c1,1.9,.
COc1ccc(NC(=O)CSc2nc(-c3cccs3)nc3cc(=O)[nH]n23)cc1,14*,.
CC(=O)Nc1nc(C)c(-c2csc(NCc3ccccc3)n2)s1,.,6.8*
CN(C)CCNc1cc(N2CCOCC2)c2noc3c2c1C(=O)c1ccccc1-3,-1.4,-2
CCSc1ncc2c(=O)n(CC(=O)N3CCc4ccccc43)cnc2n1,9.7*,.
Fc1ccc(-c2noc3ncnc(NC4CCCC4)c23)cc1,1.4,.
COc1cc2c(cc1OC)CN(S(=O)(=O)c1ccc(Oc3ccccc3)cc1)CC2,.,0.16
CCC(=O)N1CCc2cc(Br)cc(S(=O)(=O)NCC3CCCN3CC)c21 (stereo not drawn),.,4.5*
O=C(Cn1nc2c(cc1=O)CCCC2)Nc1ccc(Cl)cc1,1.3,.
CC(C)(C)c1ccc(S(=O)(=O)c2c[nH]c3ccccc3c2=O)cc1,0.47,-0.4
COc1ccc(-c2cc(=O)c3c(O)cc(O)cc3o2)cc1,1.7,.
SMILES,TAR Tat displ,CDC25B-CDK2 inh
COC(=O)C1=C(C)Nc2[nH]c(=O)[nH]c(=O)c2C1c1ccc(Br)cc1 (stereo not drawn),1.1,3.6*
c1csc(-c2nc(-c3cccs3)c(-c3cccs3)[nH]2)c1,-0.71,19*
O=C(Nc1ccc(F)cc1)c1noc2c1CSc1ccccc1-2,1.2,-0.8
O=c1c(O)c(-c2ccc(O)c(O)c2)oc2cc(O)ccc12,3.6,.
Cc1ccc(N2CC(O)=C(c3nc4ccccc4n3C)C2=N)c(Br)c1,1.3,0.27
CCCCOc1ccc(C2CC(=O)Nc3c2c(C)nn3-c2ccc3nnc(C)n3n2)cc1OCC (stereo not drawn),-0.31,.
COCCn1c2c(c(=O)[nH]c1=O)C(c1ccc(SC)cc1)C1=C(N2)c2ccccc2C1=O (stereo not drawn),-1.5,-2.5
CCCN1CCN(C(=O)Cn2cnc3oc(C)c(C)c3c2=O)CC1,0.72,.
Cc1ccc(C)n1-c1ccc(Cl)c(C(=O)NN)c1,.,19*
CCOC(=O)CSc1nnc(NCC(=O)OC)c(=O)[nH]1,.,4.2*
CCCCN(CC)CCNC(=O)c1nn(C)c2c1CS(=O)(=O)c1ccccc1-2,0.79,0.55
O=c1[nH]c2ccc(Nc3cc(N4CCOCC4)ncn3)cc2[nH]1,0.27,8.2*
CCN(C(=O)CSc1nnc(C)n2c1cc1sccc12)c1ccccc1,1.4,.
Fc1ccc(C2CC(c3ccc(F)cc3F)Nc3nnnn32)cc1 (stereo not drawn),1.6,.
COc1ccc2c(=O)c(-c3cc4c(cc3OC)OCO4)coc2c1,20*,.
O=C(NCCc1ccco1)c1nc(CS(=O)(=O)c2ccc(Cl)cc2)no1,0.48,.
Cc1ncc(-c2ccc(S(=O)(=O)NC3CCCCC3)cc2)o1,0.4,.
Cc1csc2nc(CNS(=O)(=O)c3ccc(F)cc3)cn12,2.2,-0.57
COc1ccc(NS(=O)(=O)c2ccc(-c3ccc(=O)[nH]n3)s2)cc1OC,1.1,.
O=c1[nH]c2ccc(NCc3ccc(-c4ccc(F)cc4)o3)cc2[nH]1,-1.9,5.3*
O=S(=O)(CCN(C1CC1)S(=O)(=O)c1ccc(Br)cc1)N1CCNCC1,2,.
Cc1c(Cl)cccc1-n1nnc(-c2nc(-c3ccccc3F)no2)c1N,0.44,.
COc1ccc(C2CC(=O)N3CN(Cc4cccnc4)CSC3=C2C#N)cc1 (stereo not drawn),1.2,-0.28
N#CC1=C2SCN(Cc3ccco3)CN2C(=O)CC1c1ccc(F)cc1 (stereo not drawn),-1.5,6*
CSc1ccc(C2C3=C(Nc4c2c(=O)[nH]c(=O)n4C)c2ccccc2C3=O)cc1 (stereo not drawn),7.4*,-3
SMILES,TAR Tat displ,CDC25B-CDK2 inh
Cn1cc(S(=O)(=O)c2ccccc2)c(=O)c2cc(F)ccc21,21*,-1.6
O=C(C1=C(O)C(=O)N(CCCn2ccnc2)C1c1ccncc1)c1cccs1 (stereo not drawn),.,-0.73
CCOc1cc(C2CC(=O)N3CN(c4ccc(C)cc4)CSC3=C2C#N)ccc1O (stereo not drawn),3,3.2*
Cc1cc(S(=O)(=O)[C@H]2CS(=O)(=O)C[C@@H]2NCc2ccccn2)ccc1F,-1.3,0.19
Cc1cc(C)c2c(-n3cccc3)nn(CC(=O)N3CCCC3)c2n1,-1,.
O=C(CCc1nc2sc3c(c2c(=O)[nH]1)CCCCC3)N1CCN(Cc2ccc3c(c2)OCO3)CC1,10*,.
CN(Cc1ccccc1)C(=O)CSc1nc(-c2ccccc2)nc2cc(=O)[nH]n12,10*,.
O=C(CSc1nnc2ccc3ccccc3n12)N1CCCc2ccccc21,-0.13,1.4
Cc1ccc(C)n1-c1ccc(O)c(C(=O)O)c1,33*,-0.09
CC(C)NC[C@H](O)c1ccc(O)c(O)c1,.,0.23
O=C1c2cccnc2C(=O)N1Cc1ccc(S(=O)(=O)N2CCCc3ccccc32)cc1,0.62,.
O=C1c2cccnc2C(Nc2ccc(Br)cc2)N1Cc1ccc(F)cc1 (stereo not drawn),0.86,.
CCc1nc2nc(C)c(NS(=O)(=O)c3ccc(OC)cc3)c(=O)n2[nH]1,1.4,-1.5
NC(CO)C(=O)NNCc1ccc(O)c(O)c1O (stereo not drawn),13*,-1.5
Cc1cccc(N2CSC3=C(C#N)C(c4ccccc4)CC(=O)N3C2)c1 (stereo not drawn),-1.1,5.2*
Oc1ccc2ncccc2c1C(Nc1ccccn1)c1cccc(Cl)c1 (stereo not drawn),1.4,15*
CCOc1ccc(C2CC(=O)N3CN(C4CCCC4)CSC3=C2C#N)cc1 (stereo not drawn),2.3,1.9
